Screens: PubChem BioAssay, National Center for Advancing Translational Sciences (NCATS)
Sampled rows, rich in hits. Any-hit rate of the full collection: about 21%.
Shiga toxin inh = A qHTS for Small Molecule Inhibitors of Shiga Toxin; Vero cells, Shiga toxin protein synthesis inhibition reporter; inhibition, % at 38.7 µM; hit rate 9.2% among 290,000; in the data active = inhibition mostly above about 28%, no sharp cut-off; inactive = mostly below about 43%
Pf growth 96h = Primary qHTS for delayed death inhibitors of the malarial parasite plastid, 96 hour incubation; AID 504834, 2011; Potency, µM (top dose mostly 28.7 µM), usual class: inhibitors; hit rate 6.9% among 320,000; P. falciparum luciferase reporter growth, 96 h; active = well fitted inhibition curve with a large enough effect; inconclusive = small, poorly fitted or top-dose-only effect, or another doubt; inactive = no such curve, though single readings can be large or run the other way
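Two-generation exposure (96 h) targets delayed-death phenotype. Reporter parasites carrying integrated firefly luciferase, in red cells at 2% hematocrit and 0.05% parasitemia final, kept at 37 C, 5% CO2; luminescence loss indicates inhibition.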
Cycloheximide cs = Cycloheximide Counterscreen for Small Molecule Inhibitors of Shiga Toxin. cell reporter, cycloheximide protein synthesis inhibition counterscreen. max response, %. hit rate 12% among 300,000; in the data active = max response mostly above about 13%, no sharp cut-off; inactive = mostly below about 14%; also: read at 38.3 µM for the half of the compounds with a filed dose
SARS PLP yeast = qHTS of Yeast-based Assay for SARS-CoV PLP; S. cerevisiae expressing SARS-CoV PLpro, growth rescue; Potency, µM (titrated, usually from 32.9 µM), actives largely listed as activators; hit rate 0.19% among 330,000; AID 485353, 2010; also: nearly all actives have a fitted effect of over 55% in size
Pf growth 48h = Primary qHTS for delayed death inhibitors of the malarial parasite plastid, 48 hour incubation. hit rate 5.9% among 310,000. Potency, µM (titrated, usually from 28.7 µM), usual class: inhibitors. P. falciparum luciferase growth in erythrocytes, 48 h; active = well fitted inhibition curve with a large enough effect; inconclusive = small, poorly fitted or top-dose-only effect, or another doubt; inactive = no such curve, though single readings can be large or run the other way
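Parasite viability was followed by luminescence of a genomically integrated firefly luciferase. Cultures held 0.1% parasitemia at 2% hematocrit (final), incubated under 5% CO2 at 37 C.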
NS1 inh = qHTS Assay for Inhibitors of Influenza NS1 Protein Function | hit rate 0.4% among 270,000 | AID 2326, 2010 | Potency, µM (titrated, usually from 46.1 µM); also: actives are rising curves; nearly all actives have a fitted effect of over 50% in size
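OD600 was taken as the measure of yeast growth restored by compound in an NS1-expressing S. cerevisiae strain. Cells had been washed out of glucose medium and diluted 1:100 into galactose -URA medium, pH 6.0.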
Large screens that a line does not name were inactive. Unless noted, calls follow the shape of the full dose curve.

CC(=O)c1cccc(CN2CCN(CC(C)C)C(CCO)C2)c1 (stereo not drawn)	none
O=C(Nc1ccc(CN2CCOCC2)cc1)c1ccco1	Shiga toxin inh 51.5, Cycloheximide cs 28.0
NC(=O)Nc1ccc(C(=O)OCC(=O)Nc2ccc([N+](=O)[O-])cc2C(F)(F)F)cc1	none
Cc1cccc(NC2SC(=O)N(c3ccccc3)C2=O)c1 (stereo not drawn)	Shiga toxin inh 71, Cycloheximide cs 53 (no result: Pf growth 96h)
CN1CCN(c2ccc(S(=O)(=O)N3CCCCC3)cc2NC(=O)Cc2ccc(Cl)cc2)CC1	Pf growth 96h inconclusive, Pf growth 48h inconclusive
COc1cc(NC(=O)C2CCCN2C(=O)OCc2ccccc2)cc(OC)c1 (stereo not drawn)	Pf growth 48h 7.4µM
Cc1c(C2Nc3ccccc3NC3=C2C(=O)CC(C)(C)C3)cnn1C (stereo not drawn)	Pf growth 96h 5.86µM, Pf growth 48h inconclusive
COc1ccc(NC2c3ccccc3C(=O)N2c2ccccn2)cc1Cl (stereo not drawn)	Pf growth 96h 8.28µM (no result: Pf growth 48h)
C/C(CC(=O)Nc1ccc(Cl)c(C(F)(F)F)c1)=N\NC(=O)c1cccc(O)c1	Shiga toxin inh 67.8, Cycloheximide cs 44.1, Pf growth 48h 11.7µM
N#CC1C(C#N)N2CCCN2C1c1ccc(Br)cc1 (stereo not drawn)	Pf growth 48h inconclusive
O=C(NCC1CCCO1)c1ccccc1-c1nc(-c2ccc(Cl)cc2)no1 (stereo not drawn)	Cycloheximide cs 12
CCc1ccc(CCN2CCCCC2)nc1	none (no result: Shiga toxin inh, Pf growth 96h, Cycloheximide cs, SARS PLP yeast, Pf growth 48h)
COc1ccc(OCc2cc(C(=O)N3CCSCC3)no2)c(Cl)c1	Shiga toxin inh 143, Pf growth 96h inconclusive, Cycloheximide cs 67
CCCNC(=O)CSc1nccn1Cc1ccco1	none
CCC(=O)CN(Cc1cc(OC)ccc1OC)S(=O)(=O)c1ccccc1Br	none (no result: Shiga toxin inh, Pf growth 96h, Cycloheximide cs, Pf growth 48h, NS1 inh)
CCOC(=O)c1ccc(NC(=O)c2cccc(S(=O)(=O)N3c4ccccc4CC3C)c2)s1 (stereo not drawn)	Pf growth 96h inconclusive, Pf growth 48h 12µM
O=S(=O)(/N=C(/c1ccc(F)cc1)N1CCCCC1)c1ccc(Cl)cc1	none
CN(C)c1ccc(/C=N/NC(=O)c2ccnn2C)cc1	Shiga toxin inh 58, Cycloheximide cs 24
COc1cc(Cl)ccc1OCc1cc(C(=O)N[C@H]2CCCCNC2=O)no1	Shiga toxin inh 62, Cycloheximide cs 36
C/C(=N\NC(=O)CSc1nc(C)cc(C)n1)c1ccc([N+](=O)[O-])cc1	none
CC(C)(C)n1nnnc1C(c1ccc(F)cc1)N(Cc1ccc(F)cc1)Cc1ccco1 (stereo not drawn)	Cycloheximide cs 16, Pf growth 48h inconclusive
COc1ccc(-c2ocnc2C(=O)Nc2ccc(N3CCOCC3)cc2N2CCOCC2)cc1OC	Pf growth 48h 8.28µM
C/C(=N/N1CCN(c2ccccc2)CC1)c1cccc([N+](=O)[O-])c1	Shiga toxin inh 64, Cycloheximide cs 33 (no result: NS1 inh)
O=C(c1ccco1)N1CCN(C(=O)c2ccccc2NS(=O)(=O)c2ccc(F)cc2)CC1	none (no result: NS1 inh)
NNC(=O)c1ccc(CSc2cccc3cccnc23)cc1	Cycloheximide cs 23.1 (no result: NS1 inh)
Cc1ccc2[nH]c(C(=O)N3CCCCC3)cc2c1	Cycloheximide cs 26.5 (no result: Shiga toxin inh)
CCOCCCNC(=S)Nc1ccc2nc3n(c(=O)c2c1)CCCCC3	none (no result: NS1 inh)
Cc1ccc(OCCC(=O)OCC(=O)N2CCN(S(=O)(=O)c3ccc(C)cc3)CC2)cc1	none (no result: Shiga toxin inh, Cycloheximide cs, NS1 inh)
CC(C)c1nnc(-c2ccc(Cl)cc2)c(N(C)C)n1	Pf growth 96h 9.3µM, Pf growth 48h inconclusive
Cc1cc(-c2nnc(CCC(=O)N(CC3CCC3)CC3CCCO3)o2)no1 (stereo not drawn)	Shiga toxin inh 78, Cycloheximide cs 44
O=C(Nc1nc(-c2ccc(-c3ccccc3)cc2)cs1)C1CCCO1 (stereo not drawn)	none (no result: Pf growth 48h)
O=C(Nc1ccccc1)c1nn(-c2ccccc2)c(=O)cc1C(F)(F)F	Pf growth 96h inconclusive
C/C(=N/NC(=O)c1cc2ccccc2cc1O)C1C(=O)c2ccccc2C1=O	none (no result: Pf growth 96h, Pf growth 48h)
CCN1CCc2c(C#N)c(N3CCCCC3)nc(NCc3ccccc3)c2C1	Pf growth 96h 2.6µM, Pf growth 48h inconclusive (no result: SARS PLP yeast)
O=C(Nc1nnc(C2CC2)s1)C1CCCCN1S(=O)(=O)c1ccccc1 (stereo not drawn)	Pf growth 48h 13µM
CCNC(=O)Cn1c(=O)c2c(ncn2Cc2ccccc2)n(Cc2ccccc2)c1=O	Pf growth 96h 1µM, SARS PLP yeast inconclusive, Pf growth 48h inconclusive
COc1ccc(NC(=O)Nc2nnc(-c3ccccc3F)s2)cc1	Pf growth 96h inconclusive (no result: NS1 inh)
Cc1cc(C)nc(Nc2nc(-c3ccccc3)cs2)n1	Shiga toxin inh 72.8, Cycloheximide cs 53.4
O=C(C1=C[C@@H](c2ccc(C(F)(F)F)cc2)C[C@@H](OCc2ccc(CO)cc2)O1)N1CCOCC1	Pf growth 96h inconclusive, Pf growth 48h inconclusive
COc1ccc(/C=C2\SC(N3CCc4ccccc4C3)=NC2=O)cc1	Pf growth 96h inconclusive, Pf growth 48h inconclusive
CCOC(=O)N1CCN(C(=O)/C(=C/c2cccc3ccccc23)NC(=O)c2ccc(OC)cc2)CC1	Pf growth 96h 9.28µM, Cycloheximide cs 16.9, Pf growth 48h 13.1µM
CCCN(CCC)C(=O)Cn1c(=O)n(CCCCC(=O)NCc2ccco2)c(=O)c2ccccc21	Pf growth 96h 11.7µM (no result: Pf growth 48h)
Cc1ccn(C(C)CC(=O)Nc2ccc(-c3ccno3)cc2)n1 (stereo not drawn)	none
CCCc1nc2c(=O)n(C)c(=O)nc-2n(C)n1	Pf growth 48h 5.2µM (no result: NS1 inh)
COc1ccc(Cl)cc1C(Nc1cccnc1)c1ccc2cccnc2c1O (stereo not drawn)	Pf growth 96h inconclusive, Pf growth 48h 5.2µM
Oc1ccccc1N=Cc1ccc[nH]1	Pf growth 48h inconclusive
Cc1ccc(CN(C)C(=O)c2c(C)nn(-c3ccccc3)c2C)cc1	none
COc1ccc(NC(=O)c2cc3ccccc3[nH]2)cc1	Shiga toxin inh 64.4, Cycloheximide cs 40.2
Cc1cc(C)n(C(=O)c2ccc(NC(=O)C3COc4ccccc4O3)cc2)n1 (stereo not drawn)	Pf growth 96h 8.3µM (no result: SARS PLP yeast)
CCOC(=O)C1CCCN(S(=O)(=O)c2ccc(C)cc2)C1 (stereo not drawn)	none
